{"source": "the supplement of paper PMC8728848", "binders": {"B1": {"name": "CAA (Caragana arborescens) (protein)", "chain": "VAVEFDTFDNPDWDPRTKHIGIDVNSIRSNKTTQWGFWNRQVADVDISYEASSKTLNVSLYYPGESYIVTDVVDLKDILPEWVRIGF"}}, "test_in_all_cases": "glycan array binding signal (z-score within array); higher = stronger binding", "details_in_all_cases": "glycan notation: IUPAC condensed, linker removed", "key": {"[1]": {"biological_target": "Fuc(a1-2)Gal(b1-3)GlcNAc(b1-2)Man(a1-3)[Fuc(a1-2)Gal(b1-3)GlcNAc(b1-2)Man(a1-6)]Man(b1-4)GlcNAc(b1-4)GlcNAc", "method_in_brief": "(§1)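 Arrays were curated from the Consortium for Functional Glycomics database, 3228 in total, and kept only where the protein sequence was available. Binding is expressed as a within-array Z-score. This score was averaged across arrays of the same protein sequence at different concentrations or buffers and across linkers, and negative values can be read as non-binding.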"}, "[2]": {"biological_target": "Fuc(a1-2)Gal(b1-3)GlcNAc(b1-3)GalNAc", "method_in_brief": "as §1"}, "[3]": {"biological_target": "Fuc(a1-2)Gal(b1-3)GlcNAc(b1-3)[Fuc(a1-2)Gal(b1-3)GlcNAc(b1-6)]GalNAc", "method_in_brief": "as §1"}, "[4]": {"biological_target": "Fuc(a1-2)Gal(b1-3)GlcNAc(b1-3)[Gal(b1-4)GlcNAc(b1-6)]Gal(b1-4)Glc", "method_in_brief": "as §1"}, "[5]": {"biological_target": "Fuc(a1-2)Gal(b1-3)[Fuc(a1-4)]GlcNAc(b1-2)Man(a1-3)[Fuc(a1-2)Gal(b1-3)[Fuc(a1-4)]GlcNAc(b1-2)Man(a1-6)]Man(b1-4)GlcNAc(b1-4)[Fuc(a1-6)]GlcNAc(b1-4)[Fuc(a1-6)]GlcNAc", "method_in_brief": "as §1"}, "[6]": {"biological_target": "Fuc(a1-2)Gal(b1-4)GlcNAc", "method_in_brief": "as §1"}, "[7]": {"biological_target": "Fuc(a1-2)Gal(b1-4)GlcNAc(b1-2)Man(a1-3)[Fuc(a1-2)Gal(b1-4)GlcNAc(b1-2)Man(a1-6)]Man(b1-4)GlcNAc(b1-4)GlcNAc", "method_in_brief": "as §1"}, "[8]": {"biological_target": "Fuc(a1-2)Gal(b1-4)[Fuc(a1-3)]GlcNAc(b1-3)GalNAc", "method_in_brief": "as §1"}, "[9]": {"biological_target": "Fuc(a1-2)[Gal(a1-3)]Gal(b1-3)GlcNAc", "method_in_brief": "as §1"}, "[10]": {"biological_target": "Fuc(a1-2)[Gal(a1-3)]Gal(b1-3)GlcNAc(b1-2)Man(a1-3)[Fuc(a1-2)[Gal(a1-3)]Gal(b1-3)GlcNAc(b1-2)Man(a1-6)]Man(b1-4)GlcNAc(b1-4)GlcNAc", "method_in_brief": "as §1"}, "[11]": {"biological_target": "Fuc(a1-2)[Gal(a1-3)]Gal(b1-4)GlcNAc(b1-6)GalNAc", "method_in_brief": "as §1"}, "[12]": {"biological_target": "Fuc(a1-2)[GalNAc(a1-3)]Gal(b1-4)GlcNAc(b1-3)Gal(b1-4)GlcNAc(b1-3)Gal(b1-4)GlcNAc", "method_in_brief": "as §1"}, "[13]": {"biological_target": "Gal(b1-3)GalNAc(b1-3)Gal(a1-4)Gal(b1-4)Glc", "method_in_brief": "as §1"}, "[14]": {"biological_target": "Gal(b1-3)GlcNAc(b1-2)Man(a1-3)[Gal(b1-3)GlcNAc(b1-2)Man(a1-6)]Man(b1-4)GlcNAc(b1-4)GlcNAc", "method_in_brief": "as §1"}, "[15]": {"biological_target": "Gal(b1-3)GlcNAc(b1-2)Man(a1-3)[Gal(b1-3)GlcNAc(b1-2)Man(a1-6)]Man(b1-4)GlcNAc(b1-4)[Fuc(a1-6)]GlcNAc", "method_in_brief": "as §1"}, "[16]": {"biological_target": "Gal(b1-3)GlcNAc(b1-2)[Gal(b1-3)GlcNAc(b1-6)]Man(a1-6)[Gal(b1-3)GlcNAc(b1-2)Man(a1-3)]Man(b1-4)GlcNAc(b1-4)GlcNAc", "method_in_brief": "as §1"}, "[17]": {"biological_target": "Gal(b1-3)[Fuc(a1-4)]GlcNAc", "method_in_brief": "as §1"}, "[18]": {"biological_target": "Gal(b1-4)Gal", "method_in_brief": "as §1"}, "[19]": {"biological_target": "Gal(b1-4)GlcNAc(a1-6)Gal(b1-4)GlcNAc", "method_in_brief": "as §1"}, "[20]": {"biological_target": "Gal(b1-4)GlcNAc(b1-2)Man(a1-3)[Gal(b1-4)GlcNAc(b1-2)Man(a1-6)]Man(b1-4)GlcNAc(b1-4)GlcNAc", "method_in_brief": "as §1"}, "[21]": {"biological_target": "Gal(b1-4)GlcNAc(b1-2)Man(a1-3)[GlcNAc(b1-4)][Gal(b1-4)GlcNAc(b1-2)Man(a1-6)]Man(b1-4)GlcNAc(b1-4)GlcNAc", "method_in_brief": "as §1"}, "[22]": {"biological_target": "Gal(b1-4)GlcNAc(b1-2)Man(a1-6)[GlcNAc(b1-2)Man(a1-3)]Man(b1-4)GlcNAc(b1-4)GlcNAc", "method_in_brief": "as §1"}, "[23]": {"biological_target": "Gal(b1-4)GlcNAc(b1-2)[Gal(b1-4)GlcNAc(b1-4)]Man(a1-3)[GlcNAc(b1-4)][Gal(b1-4)GlcNAc(b1-2)Man(a1-6)]Man(b1-4)GlcNAc(b1-4)GlcNAc", "method_in_brief": "as §1"}, "[24]": {"biological_target": "GalNAc6S(b1-4)GlcNAc", "method_in_brief": "as §1"}, "[25]": {"biological_target": "GlcA(b1-6)Gal", "method_in_brief": "as §1"}, "[26]": {"biological_target": "GlcNAc(a1-4)Gal(b1-4)GalNAc", "method_in_brief": "as §1"}, "[27]": {"biological_target": "GlcNAc(b1-2)Man(a1-3)[GlcNAc(b1-2)Man(a1-6)]Man(b1-4)GlcNAc(b1-4)GlcNAc", "method_in_brief": "as §1"}, "[28]": {"biological_target": "GlcNAc(b1-2)[GlcNAc(b1-4)]Man(a1-3)[GlcNAc(b1-2)Man(a1-6)]Man(b1-4)GlcNAc(b1-4)GlcNAc", "method_in_brief": "as §1"}, "[29]": {"biological_target": "GlcNAc(b1-3)Fuc", "method_in_brief": "as §1"}, "[30]": {"biological_target": "Man(a1-2)Man(a1-3)[Man(a1-2)Man(a1-6)]Man(a1-6)[Man(a1-2)Man(a1-2)Man(a1-3)]Man", "method_in_brief": "as §1"}, "[31]": {"biological_target": "Neu5Ac(a2-3)Gal(b1-3)[Fuc(a1-4)]GlcNAc(b1-3)Gal(b1-3)[Fuc(a1-4)]GlcNAc", "method_in_brief": "as §1"}, "[32]": {"biological_target": "Neu5Ac(a2-3)Gal(b1-4)GlcNAc(b1-3)Gal(b1-4)[Fuc(a1-3)]GlcNAc", "method_in_brief": "as §1"}, "[33]": {"biological_target": "Neu5Ac(a2-3)GalNAc", "method_in_brief": "as §1"}, "[34]": {"biological_target": "Neu5Ac(a2-6)Gal(b1-4)GlcNAc(b1-2)Man(a1-3)[GlcNAc(b1-4)][Neu5Ac(a2-6)Gal(b1-4)GlcNAc(b1-2)Man(a1-6)]Man(b1-4)GlcNAc(b1-4)GlcNAc", "method_in_brief": "as §1"}, "[35]": {"biological_target": "Neu5Ac(a2-6)Gal(b1-4)GlcNAc(b1-2)Man(a1-6)[Gal(b1-4)GlcNAc(b1-2)Man(a1-3)]Man(b1-4)GlcNAc(b1-4)GlcNAc", "method_in_brief": "as §1"}, "[36]": {"biological_target": "Neu5Ac(a2-6)Gal(b1-4)GlcNAc(b1-2)Man(a1-6)[GlcNAc(b1-2)Man(a1-3)]Man(b1-4)GlcNAc(b1-4)GlcNAc", "method_in_brief": "as §1"}, "[37]": {"biological_target": "Neu5Ac(a2-6)Gal(b1-4)GlcNAc(b1-2)Man(a1-6)[Man(a1-3)]Man(b1-4)GlcNAc(b1-4)GlcNAc", "method_in_brief": "as §1"}, "[38]": {"biological_target": "Neu5Ac(a2-6)Gal(b1-4)GlcNAc(b1-6)GalNAc", "method_in_brief": "as §1"}, "[39]": {"biological_target": "Neu5Ac(a2-8)Neu5Ac(a2-8)Neu5Ac", "method_in_brief": "as §1"}, "[40]": {"biological_target": "Neu5Ac9Ac(a2-6)Gal(b1-4)GlcNAc", "method_in_brief": "as §1"}}, "note": "About 410 targets per protein were measured; listed, in parts, are those with the strongest signals and a random draw of the rest.", "data": [{"binder": "B1", "values": [{"measurement": "glycan array binding signal (z-score)", "setting": "[1]", "value": 4.07}, {"measurement": "glycan array binding signal (z-score)", "setting": "[2]", "value": -0.244}, {"measurement": "glycan array binding signal (z-score)", "setting": "[3]", "value": -0.242}, {"measurement": "glycan array binding signal (z-score)", "setting": "[4]", "value": -0.249}, {"measurement": "glycan array binding signal (z-score)", "setting": "[5]", "value": 1.03}, {"measurement": "glycan array binding signal (z-score)", "setting": "[6]", "value": -0.242}, {"measurement": "glycan array binding signal (z-score)", "setting": "[7]", "value": 2.51}, {"measurement": "glycan array binding signal (z-score)", "setting": "[8]", "value": -0.238}, {"measurement": "glycan array binding signal (z-score)", "setting": "[9]", "value": -0.238}, {"measurement": "glycan array binding signal (z-score)", "setting": "[10]", "value": 3.82}, {"measurement": "glycan array binding signal (z-score)", "setting": "[11]", "value": -0.248}, {"measurement": "glycan array binding signal (z-score)", "setting": "[12]", "value": -0.233}, {"measurement": "glycan array binding signal (z-score)", "setting": "[13]", "value": -0.24}, {"measurement": "glycan array binding signal (z-score)", "setting": "[14]", "value": 6.61}, {"measurement": "glycan array binding signal (z-score)", "setting": "[15]", "value": 5.29}, {"measurement": "glycan array binding signal (z-score)", "setting": "[16]", "value": 5.63}, {"measurement": "glycan array binding signal (z-score)", "setting": "[17]", "value": -0.24}, {"measurement": "glycan array binding signal (z-score)", "setting": "[18]", "value": -0.24}, {"measurement": "glycan array binding signal (z-score)", "setting": "[19]", "value": -0.241}, {"measurement": "glycan array binding signal (z-score)", "setting": "[20]", "value": 4.25}, {"measurement": "glycan array binding signal (z-score)", "setting": "[21]", "value": -0.106}, {"measurement": "glycan array binding signal (z-score)", "setting": "[22]", "value": 5.87}, {"measurement": "glycan array binding signal (z-score)", "setting": "[23]", "value": -0.239}, {"measurement": "glycan array binding signal (z-score)", "setting": "[24]", "value": -0.252}, {"measurement": "glycan array binding signal (z-score)", "setting": "[25]", "value": -0.239}, {"measurement": "glycan array binding signal (z-score)", "setting": "[26]", "value": -0.239}, {"measurement": "glycan array binding signal (z-score)", "setting": "[27]", "value": 5.92}, {"measurement": "glycan array binding signal (z-score)", "setting": "[28]", "value": 7.33}, {"measurement": "glycan array binding signal (z-score)", "setting": "[29]", "value": -0.246}, {"measurement": "glycan array binding signal (z-score)", "setting": "[30]", "value": -0.246}, {"measurement": "glycan array binding signal (z-score)", "setting": "[31]", "value": -0.24}, {"measurement": "glycan array binding signal (z-score)", "setting": "[32]", "value": -0.242}, {"measurement": "glycan array binding signal (z-score)", "setting": "[33]", "value": -0.243}, {"measurement": "glycan array binding signal (z-score)", "setting": "[34]", "value": -0.251}, {"measurement": "glycan array binding signal (z-score)", "setting": "[35]", "value": 3.9}, {"measurement": "glycan array binding signal (z-score)", "setting": "[36]", "value": 5.95}, {"measurement": "glycan array binding signal (z-score)", "setting": "[37]", "value": 0.262}, {"measurement": "glycan array binding signal (z-score)", "setting": "[38]", "value": -0.236}, {"measurement": "glycan array binding signal (z-score)", "setting": "[39]", "value": -0.249}, {"measurement": "glycan array binding signal (z-score)", "setting": "[40]", "value": -0.245}]}]}
